# According to article PMC7862700, “An all-to-all approach to the identification of sequence-specific readers for epigenetic DNA modifications on cytosine”:
# What was measured:
# Assay in all cases: DAPPL (digital affinity profiling via proximity ligation, sequencing); 10 mM Tris-HCl pH 7.5, 50 mM NaCl, 1 mM DTT, 4% glycerol, room temperature, 30 min; GST-TFs on glutathione beads, 16-mer random dsDNA library, 0.1% formaldehyde crosslink after washing; high values mean tight binding
# FLI1 = biological target: T1, FLI1 (Homo sapiens, UniProt Q01543 1-452); settings: protein: recombinant; tags: N-terminal GST; dsDNA, one strand shown
# T1 sequence: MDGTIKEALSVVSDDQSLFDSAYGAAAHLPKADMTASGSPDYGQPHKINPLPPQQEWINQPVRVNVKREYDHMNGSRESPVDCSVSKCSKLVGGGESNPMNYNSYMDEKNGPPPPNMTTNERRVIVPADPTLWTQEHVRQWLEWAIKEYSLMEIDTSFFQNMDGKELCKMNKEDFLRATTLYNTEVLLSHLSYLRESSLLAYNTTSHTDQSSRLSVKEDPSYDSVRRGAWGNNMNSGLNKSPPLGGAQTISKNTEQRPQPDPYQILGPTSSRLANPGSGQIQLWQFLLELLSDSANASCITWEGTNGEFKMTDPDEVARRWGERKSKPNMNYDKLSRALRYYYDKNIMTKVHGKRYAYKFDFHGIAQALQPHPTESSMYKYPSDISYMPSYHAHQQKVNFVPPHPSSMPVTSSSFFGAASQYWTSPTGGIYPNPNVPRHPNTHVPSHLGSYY
# In short: (§1)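 Human transcription factors were made in yeast as GST fusions, captured on glutathione beads and barcoded with DNA. With a tag-only sample included, the pool was incubated with 200 nmole of a random double-stranded 16-mer DNA library in Tris/NaCl/DTT/glycerol buffer at room temperature for 30 min, then crosslinked with 0.1% formaldehyde after washing, ligated by proximity, amplified and sequenced. For binding signal, each hexamer's read frequency for a factor is divided by its frequency for the tag-only sample.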
# ELK1 = biological target: T2, ELK1 (Homo sapiens, UniProt P19419 1-428); settings: protein: recombinant; tags: N-terminal GST; dsDNA, one strand shown
# T2 sequence: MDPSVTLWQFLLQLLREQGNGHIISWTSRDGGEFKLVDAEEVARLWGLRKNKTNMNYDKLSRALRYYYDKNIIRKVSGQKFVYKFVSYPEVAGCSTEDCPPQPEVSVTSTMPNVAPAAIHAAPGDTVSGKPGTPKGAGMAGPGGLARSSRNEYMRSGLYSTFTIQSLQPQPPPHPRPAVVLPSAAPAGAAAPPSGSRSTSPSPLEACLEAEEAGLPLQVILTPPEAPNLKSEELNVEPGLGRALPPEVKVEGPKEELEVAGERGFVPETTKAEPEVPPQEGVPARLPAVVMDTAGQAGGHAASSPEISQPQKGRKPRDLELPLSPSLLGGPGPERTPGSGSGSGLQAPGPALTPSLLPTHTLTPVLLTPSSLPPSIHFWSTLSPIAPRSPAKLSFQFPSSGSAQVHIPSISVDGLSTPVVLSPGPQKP
# In short: as §1
# GABPA = biological target: T3, GABPA (Homo sapiens, UniProt Q06546 1-454); settings: protein: recombinant; tags: N-terminal GST; dsDNA, one strand shown
# T3 sequence: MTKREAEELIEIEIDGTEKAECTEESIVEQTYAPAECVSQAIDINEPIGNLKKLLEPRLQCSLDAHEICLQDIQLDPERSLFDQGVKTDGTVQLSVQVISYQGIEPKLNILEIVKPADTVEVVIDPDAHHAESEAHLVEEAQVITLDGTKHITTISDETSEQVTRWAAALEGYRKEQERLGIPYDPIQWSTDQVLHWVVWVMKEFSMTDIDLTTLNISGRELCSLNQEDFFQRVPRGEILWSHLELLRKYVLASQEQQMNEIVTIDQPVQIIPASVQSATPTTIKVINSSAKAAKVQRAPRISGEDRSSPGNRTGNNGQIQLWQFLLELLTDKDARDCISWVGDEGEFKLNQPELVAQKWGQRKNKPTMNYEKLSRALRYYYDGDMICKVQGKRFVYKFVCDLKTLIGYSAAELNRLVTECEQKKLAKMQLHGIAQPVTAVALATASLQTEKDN
# In short: as §1
# ERG = biological target: T4, ERG (Homo sapiens, UniProt P11308 1-479); settings: protein: recombinant; tags: N-terminal GST; dsDNA, one strand shown
# T4 sequence: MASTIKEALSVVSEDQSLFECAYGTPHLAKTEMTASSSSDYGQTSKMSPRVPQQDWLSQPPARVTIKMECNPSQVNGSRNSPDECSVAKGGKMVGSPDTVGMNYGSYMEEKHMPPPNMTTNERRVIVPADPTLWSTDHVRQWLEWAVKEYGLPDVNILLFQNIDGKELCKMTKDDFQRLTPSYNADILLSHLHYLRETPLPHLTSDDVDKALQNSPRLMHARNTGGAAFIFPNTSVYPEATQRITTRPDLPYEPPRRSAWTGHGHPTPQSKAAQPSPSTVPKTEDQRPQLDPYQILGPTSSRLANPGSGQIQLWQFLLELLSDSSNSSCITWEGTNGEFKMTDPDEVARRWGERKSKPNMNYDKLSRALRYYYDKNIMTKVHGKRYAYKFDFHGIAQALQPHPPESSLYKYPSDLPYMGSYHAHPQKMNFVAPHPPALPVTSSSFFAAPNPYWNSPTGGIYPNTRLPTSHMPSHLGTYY
# In short: as §1
# ELF1 = ELF1 (Homo sapiens, UniProt P32519 1-619); settings: protein: recombinant; tags: N-terminal GST; dsDNA, one strand shown
# Chain of ELF1 (P32519 whole entry): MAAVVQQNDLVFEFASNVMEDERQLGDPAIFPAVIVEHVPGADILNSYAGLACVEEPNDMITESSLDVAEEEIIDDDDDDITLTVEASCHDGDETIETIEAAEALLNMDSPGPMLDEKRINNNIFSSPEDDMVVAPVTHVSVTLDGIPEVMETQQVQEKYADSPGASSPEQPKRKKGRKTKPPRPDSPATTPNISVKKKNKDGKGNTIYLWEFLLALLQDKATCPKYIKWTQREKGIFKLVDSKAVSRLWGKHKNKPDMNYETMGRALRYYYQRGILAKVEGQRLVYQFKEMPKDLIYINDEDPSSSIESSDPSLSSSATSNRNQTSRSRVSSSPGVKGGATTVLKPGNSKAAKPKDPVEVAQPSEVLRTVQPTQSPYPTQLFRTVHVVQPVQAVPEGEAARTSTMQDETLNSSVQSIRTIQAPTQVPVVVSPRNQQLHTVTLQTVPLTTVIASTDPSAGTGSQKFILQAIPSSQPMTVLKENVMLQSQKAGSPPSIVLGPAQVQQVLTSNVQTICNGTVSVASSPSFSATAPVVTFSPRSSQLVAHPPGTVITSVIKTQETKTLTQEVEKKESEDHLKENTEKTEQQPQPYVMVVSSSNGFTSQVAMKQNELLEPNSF
# In short: as §1
# EHF = biological target: T5, EHF (Homo sapiens, UniProt Q9NZC4 1-300); settings: protein: recombinant; tags: N-terminal GST; dsDNA, one strand shown
# T5 sequence: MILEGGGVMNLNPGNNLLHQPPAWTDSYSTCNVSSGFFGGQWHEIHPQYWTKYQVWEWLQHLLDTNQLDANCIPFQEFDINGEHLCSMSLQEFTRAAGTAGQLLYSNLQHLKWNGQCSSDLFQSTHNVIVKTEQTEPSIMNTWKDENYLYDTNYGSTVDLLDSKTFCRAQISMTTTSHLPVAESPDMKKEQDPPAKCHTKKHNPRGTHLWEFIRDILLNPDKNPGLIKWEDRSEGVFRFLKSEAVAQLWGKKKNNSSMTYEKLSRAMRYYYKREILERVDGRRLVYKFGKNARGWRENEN
# In short: as §1
# SPI1 = SPI1 (Homo sapiens, UniProt P17947 1-270); settings: protein: recombinant; tags: N-terminal GST; dsDNA, one strand shown
# In short: as §1
# SPIB = SPIB (Homo sapiens, UniProt Q01892 1-262); settings: protein: recombinant; tags: N-terminal GST; dsDNA, one strand shown
# Chain of SPIB (Q01892 whole entry): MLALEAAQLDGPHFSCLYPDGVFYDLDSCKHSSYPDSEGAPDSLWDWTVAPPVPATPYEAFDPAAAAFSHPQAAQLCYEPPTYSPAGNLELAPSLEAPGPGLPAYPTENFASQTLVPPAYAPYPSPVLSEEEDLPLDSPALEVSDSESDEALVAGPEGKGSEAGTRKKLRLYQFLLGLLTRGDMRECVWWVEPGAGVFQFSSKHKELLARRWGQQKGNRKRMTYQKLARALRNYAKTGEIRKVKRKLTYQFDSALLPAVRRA
# In short: as §1
# ELK3 = biological target: T6, ELK3 (Homo sapiens, UniProt P41970 1-407); settings: protein: recombinant; tags: N-terminal GST; dsDNA, one strand shown
# T6 sequence: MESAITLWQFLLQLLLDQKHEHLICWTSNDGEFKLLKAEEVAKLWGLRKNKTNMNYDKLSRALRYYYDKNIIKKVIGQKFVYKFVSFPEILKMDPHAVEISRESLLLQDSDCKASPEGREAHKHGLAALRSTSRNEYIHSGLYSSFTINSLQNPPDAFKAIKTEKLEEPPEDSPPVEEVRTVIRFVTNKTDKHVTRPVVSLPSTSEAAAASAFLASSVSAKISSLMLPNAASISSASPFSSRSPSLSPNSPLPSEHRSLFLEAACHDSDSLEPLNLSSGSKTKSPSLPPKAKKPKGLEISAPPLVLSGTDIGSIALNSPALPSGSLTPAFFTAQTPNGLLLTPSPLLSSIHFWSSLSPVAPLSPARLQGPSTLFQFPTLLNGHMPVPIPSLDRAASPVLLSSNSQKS
# In short: as §1
# FEV = biological target: T7, FEV (Homo sapiens, UniProt Q99581 1-238); settings: protein: recombinant; tags: N-terminal GST; dsDNA, one strand shown
# T7 sequence: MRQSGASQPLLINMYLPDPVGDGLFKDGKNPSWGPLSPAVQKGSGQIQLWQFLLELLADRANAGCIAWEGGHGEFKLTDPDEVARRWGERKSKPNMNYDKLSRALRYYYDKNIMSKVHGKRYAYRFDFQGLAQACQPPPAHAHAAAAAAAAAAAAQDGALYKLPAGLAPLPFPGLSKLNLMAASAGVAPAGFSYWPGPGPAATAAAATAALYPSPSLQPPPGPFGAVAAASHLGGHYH
# In short: as §1
# ETV5 = ETV5 (Homo sapiens, UniProt P41161 1-510); settings: protein: recombinant; tags: N-terminal GST; dsDNA, one strand shown
# Chain of ETV5 (P41161 whole entry): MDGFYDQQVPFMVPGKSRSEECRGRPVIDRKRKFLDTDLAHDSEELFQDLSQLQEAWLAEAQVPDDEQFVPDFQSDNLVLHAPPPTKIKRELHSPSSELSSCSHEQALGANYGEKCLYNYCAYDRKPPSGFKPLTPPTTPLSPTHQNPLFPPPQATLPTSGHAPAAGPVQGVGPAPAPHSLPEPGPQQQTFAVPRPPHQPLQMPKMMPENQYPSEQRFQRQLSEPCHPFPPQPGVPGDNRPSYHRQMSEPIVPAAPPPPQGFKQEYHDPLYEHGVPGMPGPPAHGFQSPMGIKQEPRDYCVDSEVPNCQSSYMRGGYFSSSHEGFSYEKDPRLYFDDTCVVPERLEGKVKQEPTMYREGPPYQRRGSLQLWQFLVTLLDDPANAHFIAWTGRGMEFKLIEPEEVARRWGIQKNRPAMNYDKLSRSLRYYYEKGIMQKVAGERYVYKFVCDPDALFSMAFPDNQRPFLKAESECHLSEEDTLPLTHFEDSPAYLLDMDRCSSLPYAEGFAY
# In short: as §1
# HSF1 = HSF1 (Homo sapiens, UniProt Q00613 1-529); settings: protein: recombinant; tags: N-terminal GST; chain copies: 3; dsDNA, one strand shown
# Chain of HSF1 (Q00613 whole entry): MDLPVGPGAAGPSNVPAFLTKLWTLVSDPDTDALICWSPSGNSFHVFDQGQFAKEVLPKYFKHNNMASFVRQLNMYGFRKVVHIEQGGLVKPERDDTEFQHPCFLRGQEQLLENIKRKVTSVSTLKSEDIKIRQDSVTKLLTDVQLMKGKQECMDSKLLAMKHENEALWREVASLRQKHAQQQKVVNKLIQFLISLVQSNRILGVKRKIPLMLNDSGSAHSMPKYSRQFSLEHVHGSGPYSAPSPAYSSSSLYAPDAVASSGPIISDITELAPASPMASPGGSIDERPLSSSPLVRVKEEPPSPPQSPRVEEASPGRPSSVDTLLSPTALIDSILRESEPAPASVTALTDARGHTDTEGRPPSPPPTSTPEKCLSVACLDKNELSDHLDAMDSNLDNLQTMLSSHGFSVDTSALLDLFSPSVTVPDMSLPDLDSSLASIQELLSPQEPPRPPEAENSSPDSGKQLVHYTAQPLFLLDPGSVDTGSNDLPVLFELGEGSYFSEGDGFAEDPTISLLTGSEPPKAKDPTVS
# In short: as §1
# SPIC = biological target: T8, SPIC (Homo sapiens, UniProt Q8N5J4 1-248); settings: protein: recombinant; tags: N-terminal GST; dsDNA, one strand shown
# T8 sequence: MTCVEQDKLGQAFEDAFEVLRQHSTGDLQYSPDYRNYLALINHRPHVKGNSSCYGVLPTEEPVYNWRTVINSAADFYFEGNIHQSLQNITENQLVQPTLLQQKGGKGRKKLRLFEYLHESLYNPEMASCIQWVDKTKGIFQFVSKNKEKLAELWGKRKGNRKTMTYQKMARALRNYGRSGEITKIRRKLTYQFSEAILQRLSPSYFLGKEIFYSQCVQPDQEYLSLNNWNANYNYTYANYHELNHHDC
# In short: as §1
# ELF4 = ELF4 (Homo sapiens, UniProt Q99607 1-663); settings: protein: recombinant; tags: N-terminal GST; dsDNA, one strand shown
# Chain of ELF4 (Q99607 whole entry): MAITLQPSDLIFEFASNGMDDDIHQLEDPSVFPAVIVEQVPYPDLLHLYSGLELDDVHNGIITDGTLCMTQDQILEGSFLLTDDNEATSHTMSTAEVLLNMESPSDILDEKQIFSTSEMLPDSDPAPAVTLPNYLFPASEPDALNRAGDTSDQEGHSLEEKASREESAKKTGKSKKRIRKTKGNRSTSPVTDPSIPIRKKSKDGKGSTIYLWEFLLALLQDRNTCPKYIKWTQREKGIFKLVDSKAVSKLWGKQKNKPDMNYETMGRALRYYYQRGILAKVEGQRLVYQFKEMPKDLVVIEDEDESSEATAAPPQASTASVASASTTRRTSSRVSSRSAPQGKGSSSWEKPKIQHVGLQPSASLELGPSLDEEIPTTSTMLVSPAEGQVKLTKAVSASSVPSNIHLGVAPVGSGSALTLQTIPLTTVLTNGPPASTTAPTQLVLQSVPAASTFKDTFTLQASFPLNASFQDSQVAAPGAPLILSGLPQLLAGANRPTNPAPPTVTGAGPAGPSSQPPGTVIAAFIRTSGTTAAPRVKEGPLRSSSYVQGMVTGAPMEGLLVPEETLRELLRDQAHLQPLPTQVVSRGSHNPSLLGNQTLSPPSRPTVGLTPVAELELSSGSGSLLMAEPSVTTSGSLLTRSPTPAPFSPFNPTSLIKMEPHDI
# In short: as §1
# ELK4 = biological target: T9, ELK4 (Homo sapiens, UniProt P28324-2 1-405); settings: protein: recombinant; tags: N-terminal GST; dsDNA, one strand shown
# T9 sequence: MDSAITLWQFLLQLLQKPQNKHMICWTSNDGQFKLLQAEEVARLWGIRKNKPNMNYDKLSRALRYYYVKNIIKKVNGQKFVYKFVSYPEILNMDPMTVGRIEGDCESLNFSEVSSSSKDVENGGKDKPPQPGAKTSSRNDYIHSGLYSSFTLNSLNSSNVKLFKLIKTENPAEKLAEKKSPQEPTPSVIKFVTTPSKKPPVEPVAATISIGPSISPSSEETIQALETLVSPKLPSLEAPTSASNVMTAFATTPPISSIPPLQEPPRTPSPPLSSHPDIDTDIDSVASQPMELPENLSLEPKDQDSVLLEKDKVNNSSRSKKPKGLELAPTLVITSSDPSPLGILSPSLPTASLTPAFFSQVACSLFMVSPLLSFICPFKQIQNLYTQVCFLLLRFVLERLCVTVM
# In short: as §1
# ETV2 = biological target: T10, ETV2 (Homo sapiens, UniProt O00321 1-342); settings: protein: recombinant; tags: N-terminal GST; dsDNA, one strand shown
# T10 sequence: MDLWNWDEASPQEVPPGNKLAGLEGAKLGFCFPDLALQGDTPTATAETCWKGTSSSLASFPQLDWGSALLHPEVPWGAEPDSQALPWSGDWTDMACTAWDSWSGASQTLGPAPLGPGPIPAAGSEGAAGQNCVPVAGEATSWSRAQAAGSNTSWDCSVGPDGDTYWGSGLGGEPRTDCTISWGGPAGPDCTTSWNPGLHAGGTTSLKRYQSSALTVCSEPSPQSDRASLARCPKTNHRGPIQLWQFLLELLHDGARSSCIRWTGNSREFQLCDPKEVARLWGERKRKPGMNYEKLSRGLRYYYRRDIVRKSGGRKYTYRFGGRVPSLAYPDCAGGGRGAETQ
# In short: as §1
# ELF3 = biological target: T11, ELF3 (Homo sapiens, UniProt P78545 1-371); settings: protein: recombinant; tags: N-terminal GST; dsDNA, one strand shown
# T11 sequence: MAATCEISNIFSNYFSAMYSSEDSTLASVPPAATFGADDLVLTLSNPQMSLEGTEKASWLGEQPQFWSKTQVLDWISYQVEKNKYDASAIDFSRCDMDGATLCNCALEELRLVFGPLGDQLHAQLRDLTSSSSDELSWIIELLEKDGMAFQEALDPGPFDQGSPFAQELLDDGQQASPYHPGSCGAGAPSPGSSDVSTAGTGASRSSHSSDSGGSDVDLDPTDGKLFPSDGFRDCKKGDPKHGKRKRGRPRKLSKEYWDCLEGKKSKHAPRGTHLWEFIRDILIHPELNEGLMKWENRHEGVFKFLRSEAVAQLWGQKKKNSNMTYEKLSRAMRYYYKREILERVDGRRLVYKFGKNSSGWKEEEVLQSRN
# In short: as §1
# CRX = CRX (Homo sapiens, UniProt O43186 1-299); settings: protein: recombinant; tags: N-terminal GST; dsDNA, one strand shown
# Chain of CRX (O43186 whole entry): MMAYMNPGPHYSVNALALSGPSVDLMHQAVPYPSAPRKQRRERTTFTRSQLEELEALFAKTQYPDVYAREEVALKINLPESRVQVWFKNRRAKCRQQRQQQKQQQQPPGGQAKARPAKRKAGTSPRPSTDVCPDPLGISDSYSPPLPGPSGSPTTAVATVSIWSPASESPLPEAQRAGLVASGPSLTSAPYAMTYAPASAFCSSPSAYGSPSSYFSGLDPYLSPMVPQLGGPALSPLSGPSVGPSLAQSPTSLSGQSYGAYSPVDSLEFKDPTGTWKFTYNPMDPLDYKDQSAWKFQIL
# In short: as §1
# ETV1 = ETV1 (Homo sapiens, UniProt P50549 1-477); settings: protein: recombinant; tags: N-terminal GST; dsDNA, one strand shown
# Chain of ETV1 (P50549 whole entry): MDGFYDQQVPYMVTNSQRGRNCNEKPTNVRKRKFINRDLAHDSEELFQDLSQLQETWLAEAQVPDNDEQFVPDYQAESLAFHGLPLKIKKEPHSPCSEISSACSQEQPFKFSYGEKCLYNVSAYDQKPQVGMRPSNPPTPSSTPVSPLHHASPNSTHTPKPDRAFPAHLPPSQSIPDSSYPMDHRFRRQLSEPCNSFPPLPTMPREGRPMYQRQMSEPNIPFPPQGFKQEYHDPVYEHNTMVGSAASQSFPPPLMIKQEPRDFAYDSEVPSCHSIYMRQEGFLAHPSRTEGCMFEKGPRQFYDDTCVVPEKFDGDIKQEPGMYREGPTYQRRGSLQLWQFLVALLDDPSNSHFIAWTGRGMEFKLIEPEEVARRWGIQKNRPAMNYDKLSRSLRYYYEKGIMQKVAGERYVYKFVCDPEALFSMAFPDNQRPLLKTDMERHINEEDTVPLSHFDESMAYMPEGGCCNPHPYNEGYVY
# In short: as §1
sequence,measurement,setting,value
ATTTTG,binding signal,FLI1,"1.19 fold enrichment (6-mer frequency, TF over GST control)"
same,binding signal,ELK1,"1.25 fold enrichment (6-mer frequency, TF over GST control)"
same,binding signal,GABPA,"1.33 fold enrichment (6-mer frequency, TF over GST control)"
same,binding signal,ERG,"1.2 fold enrichment (6-mer frequency, TF over GST control)"
same,binding signal,ELF1,"1.28 fold enrichment (6-mer frequency, TF over GST control)"
same,binding signal,EHF,"1.3 fold enrichment (6-mer frequency, TF over GST control)"
same,binding signal,SPI1,"1.31 fold enrichment (6-mer frequency, TF over GST control)"
same,binding signal,SPIB,"1.28 fold enrichment (6-mer frequency, TF over GST control)"
same,binding signal,ELK3,"1.14 fold enrichment (6-mer frequency, TF over GST control)"
same,binding signal,FEV,"1.15 fold enrichment (6-mer frequency, TF over GST control)"
same,binding signal,ETV5,"1.28 fold enrichment (6-mer frequency, TF over GST control)"
same,binding signal,HSF1,"1.28 fold enrichment (6-mer frequency, TF over GST control)"
same,binding signal,SPIC,"1.09 fold enrichment (6-mer frequency, TF over GST control)"
same,binding signal,ELF4,"1.25 fold enrichment (6-mer frequency, TF over GST control)"
same,binding signal,ELK4,"1.31 fold enrichment (6-mer frequency, TF over GST control)"
same,binding signal,ETV2,"1.33 fold enrichment (6-mer frequency, TF over GST control)"
same,binding signal,ELF3,"1.31 fold enrichment (6-mer frequency, TF over GST control)"
same,binding signal,CRX,"1.32 fold enrichment (6-mer frequency, TF over GST control)"
same,binding signal,ETV1,"1.31 fold enrichment (6-mer frequency, TF over GST control)"
